# Assay outcomes from PubChem BioAssay.
# The list is not random: actives were taken first. Their share in the collection is about 5.4%.
# IMPase Li inh = qHTS Assay for Identifying the Cell-Membrane Permeable IMPase Inhibitors: Potentiation with Lithium | CHO-M1 cells, IP1 TR-FRET (IP-One), carbachol + lithium | Potency, µM (titrated, usually from 59.4 µM), inactives show top-dose activity, negative = IMPase inhibition, usual class: inhibitors | 210,000 tested, 0.35% active | AID 1457, 2008;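 further: IP1 builds up when IMPase is blocked and the TR-FRET signal falls; potency means the concentration at half of the fitted maximal effect; plate controls were basal vehicle for no effect and high inhibitor control for full effect; nearly all actives have a fitted effect of over 50% in size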
#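 CHO-M1, 2000 cells/well, 16–30 h culture; cpd + low Li+, 30 min 37C; lysis with d2-IP1/Eu-anti-IP1 Ab, 10 min RT; TR-FRET 665/620 ratio and 620 channel; AC50 via Hill.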
# ALOX15B inhib = qHTS Assay for Inhibitors of 15-hLO-2 (15-human lipoxygenase 2); Polyunsaturated fatty acid lipoxygenase ALOX15B (Homo sapiens), O15296; purified 15hLO-2, xylenol orange hydroperoxide absorbance; Potency, µM (titrated, usually from 57.1 µM), for inactives: at the top dose activity change, negative = inhibition, most hits filed as inhibitors; 110,000 tested, 0.56% active; AID 881, 2007; further: potency means the concentration at half of the fitted maximal effect; nearly all actives have a fitted effect of over 60% in size
#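 Enzyme 50 nM, AA 45 uM, 25 mM Hepes pH 7.5 + 0.01% Triton X-100; cpd preinc 15 min RT, rxn 90 min RT; stop/detect with 200 uM XO + 300 uM Fe(II) in 50 mM H2SO4, 30 min; A573/A405.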
# PNC assembly inh = High Content Assay for Compounds that inhibit the Assembly of the Perinucleolar Compartment. PC3M PTB-GFP, PNC prevalence imaging, 16 h; hits give low values. activity change (PNC), negative = inhibition, % at 10 µM. 140,000 tested, 3.1% active;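 active means readout at or below -70, meaning at least 70% loss of cells showing the perinucleolar compartment, a nuclear body marking cancer cells; inconclusive means readout between -30 and a set limit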;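 further: plate controls were DMSO wells for no effect and camptothecin positive control wells for full effect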
#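 PC3M cells stably expressing PTB-GFP, 750–1000 cells/well, treated 16 h at 37 °C with compound (23 nl of library stock), in duplicate. After paraformaldehyde fixation and Hoechst stain, imaged at 20x; PNC prevalence scored by image analysis.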
# IMPase inh = qHTS Assay for Identifying the Cell-Membrane Permeable IMPase Inhibitors | CHO-M1 cells, IP1 accumulation, HTRF TR-FRET ratio | AID 901, 2007 | inhibition (IP1 accumulation), % at 46.1 µM | Inositol monophosphatase 1 (Rattus norvegicus), P97697 | 120,000 tested, under 10 active; active means well fitted curve in the direction sought with a large enough effect in the signal ratio, not every such curve was filed as active; inconclusive means small, poorly fitted or top-dose-only effect, or a change in a side signal; inactive means no such curve, though single readings can be large or run the other way; the % refers to the signal ratio;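 further: cells stimulated with carbachol in lithium chloride buffer; plate controls were DMSO basal wells for no effect and reference inhibitor wells for full effect; higher means more IMPase inhibition seen as more IP1 and lower FRET ratio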
# Target sequence (P97697 whole entry, looked up): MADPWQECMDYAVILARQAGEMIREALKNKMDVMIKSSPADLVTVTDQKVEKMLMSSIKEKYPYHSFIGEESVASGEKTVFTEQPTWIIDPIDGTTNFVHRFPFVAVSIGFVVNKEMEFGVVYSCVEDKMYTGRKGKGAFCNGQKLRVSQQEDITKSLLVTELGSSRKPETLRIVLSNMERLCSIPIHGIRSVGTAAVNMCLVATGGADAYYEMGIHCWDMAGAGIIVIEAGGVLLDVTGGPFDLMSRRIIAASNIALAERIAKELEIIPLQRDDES
#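 In this qHTS, compounds (final up to 46 uM) act on CHO-M1 cells that are then activated through the M1 receptor with carbachol, in pH 7.4 buffer containing 50 mM LiCl, for 30 min. IP1 accumulation is quantified by the IP-One immunoassay.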
# 12-hLO inh = qHTS Assay for Inhibitors of 12-hLO (12-human lipoxygenase); Polyunsaturated fatty acid lipoxygenase ALOX12 (Homo sapiens), P18054; purified 12-hLO, xylenol orange hydroperoxide absorbance; Potency, µM (top dose mostly 57.1 µM), without a hit: at the top dose activity change, negative = inhibition, actives largely listed as inhibitors; 150,000 tested, 0.12% active; further: potency means the concentration at half of the fitted maximal effect; nearly all actives have a fitted effect of over 55% in size
#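 150 nM 12hLO, 25 mM Hepes pH 7.0 + 0.01% Triton X-100; cpd preinc 15 min RT; 40 uM arachidonic acid, 30 min RT; Fe-XO 30 min; A573/A405 ratio as read-out.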
# HPGD inh = qHTS Assay for Inhibitors of HPGD (15-Hydroxyprostaglandin Dehydrogenase). Potency, µM, for inactives: top-dose activity change, negative = inhibition, actives largely listed as inhibitors. 15-hydroxyprostaglandin dehydrogenase [NAD(+)] (Homo sapiens), P15428. purified HPGD, NADH fluorescence kinetic, PGE2 substrate. AID 894, 2007. 150,000 tested, 4.3% active; active means well fitted inhibition curve with a large enough effect, not every such curve was filed as active; inconclusive means small, poorly fitted or top-dose-only effect, or another doubt; inactive means no such curve, though single readings can be large or run the other way; further: potency means the concentration at half of the fitted maximal effect
# Target sequence (P15428 whole entry, looked up): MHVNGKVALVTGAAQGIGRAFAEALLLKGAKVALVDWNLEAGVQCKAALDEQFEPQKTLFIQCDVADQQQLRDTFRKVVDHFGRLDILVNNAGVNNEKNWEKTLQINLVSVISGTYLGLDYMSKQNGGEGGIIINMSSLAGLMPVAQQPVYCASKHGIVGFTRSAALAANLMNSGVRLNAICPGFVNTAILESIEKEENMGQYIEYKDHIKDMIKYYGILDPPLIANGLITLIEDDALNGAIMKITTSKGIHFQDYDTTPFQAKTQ
#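 NADH formation kinetics: reaction with 30 uM PGE2 and 1 mM NAD+ (final), 20 nM enzyme, Tris-HCl pH 8 with Tween 20, after 15 min compound preincubation at room temperature. Fluorescence change, last versus first of five reads.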
# The depositor's hits bear a star; ? = inconclusive; . = not tested or not shown; [ ] = dose if it differs, or a comment. Unless noted, the call rests on the fitted dose curve; in most records, active means well fitted curve in the direction sought with a large enough effect; inconclusive means small, poorly fitted or top-dose-only effect, or another doubt; inactive means no such curve, though single readings can be large; an effect the other way counts as inactive or inconclusive. Unless noted, on the % scale 0 is the no-effect control and ±100 the full control effect.
SMILES,IMPase Li inh,ALOX15B inhib,PNC assembly inh,IMPase inh,12-hLO inh,HPGD inh
CCOC(=O)c1ccc(NC(=O)N(CC)CC)cc1,17%[38.3 µM],1%,-92*,12,-2%,0%
CCN1C(=C(C#N)C#N)C=Cc2ccccc21,2%,.,.,.,.,.
O=C(N/N=C/c1ccc(N2CCCCC2)o1)C(O)(c1ccccc1)c1ccccc1,10%,.,?,.,-4%,32µM*
CCCn1nnc(NC(=O)C(C)Oc2ccc(Cl)cc2Cl)n1 (stereo not given),21%[38.3 µM],-6%,26,4,-7%,-20%
Cc1cc2c(cc(C(=O)NCc3cccnc3)n2Cc2ccc(Cl)cc2)o1,15%[38.3 µM],10%,-2,6,?,18µM*
NC(=O)Nc1cccc2ccccc12,-2%,.,-105*,.,3%,-15%
COCCn1c(=NC(=O)CSCC(=O)Nc2cc(C)on2)sc2cc(C(=O)OC)ccc21,-4%,.,-113*,.,2%,-11%
Oc1ccc(Cl)cc1-c1cc(-c2ccccc2Cl)[nH]n1,22%,.,-26,-13,-19%,7.9µM*
COCCCNC(=O)c1cccc(OC)c1OC,27%[38.3 µM],6%,?,1,-2%,7.1µM*
CN(C)S(=O)(=O)c1ccc(Cl)c(NC(=O)CSc2nc3c(cc2C#N)C(=O)CC(C)(C)C3)c1,2%,.,-109*,.,1%,-16%
COc1ccc(N(CC(=O)Nc2ccc(C)c(C)c2)S(=O)(=O)c2ccc(C)cc2)cc1OC,.,.,.,-8,.,.
CCN(CC)CCCn1c(=S)[nH]c2ccccc2c1=O,34%[38.3 µM],1%,-20,3,2%,-7%
Cc1ccc(/C=N/NC(=S)NC2CCS(=O)(=O)C2)cc1 (stereo not given),-8%,-10%,-20,0,-4%,-18%
Cc1ccc(S(=O)(=O)/C(C#N)=C/c2c(N3CCN(C)CC3)nc3ccccn3c2=O)cc1,4%[38.3 µM],-14%,27,5,-9%,-10%
CCc1ccccc1N1CSC2=C(C#N)C(c3ccccc3F)CC(=O)N2C1 (stereo not given),2%[38.3 µM],10µM*,?,5,?,5.6µM*
N=c1cc(C2(O)CCCCC2)n2c(nc3ccccc32)s1,5%[38.3 µM],?,?,0,0%,-15%
COC(=O)c1cc(-c2ccccc2)sc1N,3%[38.3 µM],-19%,1,-2,-20%,28µM*
c1csc(-c2nn3c(Cn4cnc5ccccc54)nnc3s2)c1,19%[38.3 µM],10%,?,0,2%,?
O=C1CC(c2nnc(Cc3ccc(F)cc3)o2)CN1c1ccccc1 (stereo not given),.,.,.,7,.,.
COc1ccc(/C=C/C(=O)c2ccc(C)c([N+](=O)[O-])c2)cc1O,28%,.,43,6,-25%,22µM*
CCc1c(C)sc(NC(=O)c2cc(C)no2)c1C#N,1%[38.3 µM],-10%,33,-7,1%,32µM*
C#CCOc1ccc(C2C(C(=O)OC)=C(C)NC3=C2C(=O)c2ccccc23)cc1OCC (stereo not given),.,.,.,7,.,.
COc1ccc(-n2c(SCC(=O)Nc3sc4c(c3C#N)CCCC4)nnc2-c2ccccc2OC)cc1,7%,.,146,2,-1%,-13%
C=CCn1c(=S)[nH]c2scc(-c3cccs3)c2c1=O,11µM*,.,.,.,.,.
COC(CNC(=O)c1ccc2c(c1)nc(C)n2-c1cccc(F)c1)OC,18%[38.3 µM],1%,19,4,-1%,11µM*
SMILES,IMPase Li inh,ALOX15B inhib,PNC assembly inh,IMPase inh,12-hLO inh,HPGD inh
O=C(NCc1cccs1)C(=O)NCC1OCCCN1S(=O)(=O)c1ccccc1 (stereo not given),-13%,.,-90*,.,-2%,-4%
Cc1oc2c(c1C(=O)c1ccc(Cl)cc1)C(=O)C(=O)c1ccccc1-2,43%[38.3 µM],?,95,21,-5%,-26%
Cc1cc(C)cc(Oc2ccccc2/C=N\O)c1,17%[38.3 µM],-15%[11.4 µM],?,8[1.84 µM],-2%,22µM*
O=C(Nc1cccc(C(=O)N2CCCCCC2)c1)c1ccco1,-4%[38.3 µM],-4%,48,11,3%,25µM*
COc1cccc(OCc2nc(-c3cccc([N+](=O)[O-])c3)no2)c1,7%,.,.,.,.,.
Cc1ccc(NC(=O)COC(=O)c2cc(Cl)cc(Cl)c2)c(Br)c1,-2%,.,-21,.,-2%,-6%
Cc1ccc(C(=O)N/N=C(\CC(C)C)c2ccccc2)cc1,3%,.,-105*,.,1%,-15%
COc1ccc2c(c1)OC1(O)COc3cc(OC)c(OC)cc3C1=C2 (stereo not given),16%,-2%,.,.,-2%,?
C[C@H](Br)C(=O)c1ccc2cc(Br)c3ccccc3c2c1,-7%,-8%[11.4 µM],.,.,4%[11.4 µM],1%
C/C(=N\Nc1nnc(-c2ccccc2)c(-c2ccccc2)n1)c1cccc([N+](=O)[O-])c1,21%[38.3 µM],?,6,9,-17%,6.3µM*
CCCOc1ccc(C(=O)Nc2ccc(Cl)c(-c3nc4ncccc4o3)c2)cc1,.,.,.,8,.,.
CC(C)CCNC(=O)c1cccc(Nc2nc3ccccc3n3nnnc23)c1,.,.,.,-13,.,.
Nc1ncnc2c1C1(CCCCC1)Cc1ccccc1-2,0%,.,-5,.,2%,-23%
Cc1ccc(CNC(=S)Nc2ccc(C)c([N+](=O)[O-])c2)cc1,.,.,-10,10,?,.
Cc1c(N=C2NC(=O)/C(=C/c3cccc([N+](=O)[O-])c3)S2)c(=O)n(-c2ccccc2)n1C,-8%,.,11,.,-3%,2.5µM*
O/N=C1/CCCSc2ccccc21,-12%[38.3 µM],8%,-24,0,-6%,11µM*
Cc1ccccc1NC(=O)CN1C(=O)C2C3CC(C(Br)C3Br)C2C1=O (stereo not given),-10%,.,-17,.,-2%,14µM*
Cc1nn(-c2ccc(S(=O)(=O)O)cc2)c(O)c1N=Nc1ccc(-c2ccc(N=Nc3ccc4c(S(=O)(=O)O)cc(S(=O)(=O)O)c(N)c4c3O)c(O)c2)cc1O.[Cu].[Cu],7%,37%[11.4 µM],.,.,-21%[11.4 µM],0.79µM*
COC(=O)C1=C(C)OC(N)=C(C#N)C1c1ccc(OC)c(CSc2ccccn2)c1 (stereo not given),27%[38.3 µM],-12%[11.4 µM],-87*,16[1.84 µM],-4%,-18%
COc1ccc(C(=O)CCC(=O)Nc2cccnc2)cc1,-5%,.,.,.,.,.
Cc1ccc(-n2c(=O)c(C#N)cc3c(=O)n4cccc(C)c4nc32)cc1,10µM*,-9%,-25,3,4%,?
